Bioassay records deposited in PubChem BioAssay by National Center for Advancing Translational Sciences (NCATS).
Most compounds without a hit are left out; they make up all but 7.6% or so of the library.
hERG WT inh: inhibitors of human wildtype KCNH2 potassium channel; U2OS, BacMam KCNH2, thallium flux FluxOr; hits give low values; activity change, % at 1.84 µM; 0.37% of 340,000 active; AID 720551;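 active = maximum activity change below -70%; inconclusive = maximum activity change between -70% and -50%; inactive = maximum activity change above -50%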; note: % is set by controls: 0 for no effect and ±100 for the full control effect
Target sequence (Q12809 whole entry, looked up): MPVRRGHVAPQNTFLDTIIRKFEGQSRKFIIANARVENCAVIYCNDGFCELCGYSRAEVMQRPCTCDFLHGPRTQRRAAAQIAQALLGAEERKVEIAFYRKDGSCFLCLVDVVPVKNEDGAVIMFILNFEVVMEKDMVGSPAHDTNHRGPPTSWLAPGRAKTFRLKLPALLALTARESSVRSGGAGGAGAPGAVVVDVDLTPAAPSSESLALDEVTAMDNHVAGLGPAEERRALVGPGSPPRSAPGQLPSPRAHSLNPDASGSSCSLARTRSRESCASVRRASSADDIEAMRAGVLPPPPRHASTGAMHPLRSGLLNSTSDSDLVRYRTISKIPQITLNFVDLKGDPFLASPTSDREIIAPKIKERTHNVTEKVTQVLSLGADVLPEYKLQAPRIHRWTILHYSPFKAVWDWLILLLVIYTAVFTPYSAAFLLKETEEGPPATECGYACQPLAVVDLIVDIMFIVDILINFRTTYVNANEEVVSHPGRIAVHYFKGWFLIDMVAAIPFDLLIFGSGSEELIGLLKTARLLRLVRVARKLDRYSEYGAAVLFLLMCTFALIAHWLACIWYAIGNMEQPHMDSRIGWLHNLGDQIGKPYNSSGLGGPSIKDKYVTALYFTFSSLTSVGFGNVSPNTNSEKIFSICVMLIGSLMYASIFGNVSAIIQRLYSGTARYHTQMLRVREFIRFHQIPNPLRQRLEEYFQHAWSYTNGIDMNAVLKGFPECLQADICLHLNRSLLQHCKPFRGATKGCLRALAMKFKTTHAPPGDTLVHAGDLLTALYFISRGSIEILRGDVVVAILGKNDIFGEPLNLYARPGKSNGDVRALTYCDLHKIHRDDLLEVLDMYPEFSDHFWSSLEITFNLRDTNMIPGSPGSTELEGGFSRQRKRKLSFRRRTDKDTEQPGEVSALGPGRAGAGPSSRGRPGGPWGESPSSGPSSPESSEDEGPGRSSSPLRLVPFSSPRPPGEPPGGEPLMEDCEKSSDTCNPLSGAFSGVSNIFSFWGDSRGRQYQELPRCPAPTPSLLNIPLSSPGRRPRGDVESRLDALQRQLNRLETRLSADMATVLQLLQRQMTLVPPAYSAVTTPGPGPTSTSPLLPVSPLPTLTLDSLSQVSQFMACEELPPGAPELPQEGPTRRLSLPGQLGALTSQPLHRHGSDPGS
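U2OS cells were transduced with wild-type KCNH2 virus (2.03 x 10^8 / mL) for 4 h at room temperature, then cultured overnight at 37 C. Thallium flux was read with FluxOr dye. Rate constants were normalized to DMSO controls.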
MCF10A rerep: inducers of DNA re-replication in MCF 10A breast cells; 2.9% of 350,000 active; AID 624296; MCF 10A DNA re-replication, Hoechst nuclear intensity, 48 h; Potency, µM (doses to about 46.1 µM), without a hit: at the top dose activity, positive = re-replication, most hits filed as activators; note: potency is the fitted concentration of half-maximal effect; % of control where 0% means no effect; nearly all actives have a fitted effect of over 50% in size
KCNH2 3.1 block: inhibitors of human KCNH2 3.1 potassium channel isoform; activity change, % (tested at about 1.8 µM); U2OS KCNH2 3.1, thallium flux FluxOr; hits give low values; AID 720553; 0.95% of 340,000 active;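 active = maximum activity change below -70%; inconclusive = maximum activity change from -70% to -50%; inactive = maximum activity change above -50%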;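 note: thallium influx rate constant from kinetic fluorescence after stimulation buffer; % is set by controls: 0 for no effect and ±100 for the full control effect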
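Steps: virus added to U2OS suspension (4 h, RT, dark); medium with 10% FBS added, cells plated, 37 C overnight; FluxOr/Red40 loading buffer 45 min RT; stimulation buffer, 2 min kinetic read; rate constant normalized.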
KB-V1 cytotox: KB-V1 MDR subline cytotoxicity. KB-V1 MDR cells viability, CellTiter-Glo, 72 h. Potency, µM (doses to about 46.1 µM), hits mostly cytotoxic. 3.4% of 400,000 active. AID 1347076; note: potency is the fitted concentration of half-maximal effect; % is set by controls: 0 for no effect and ±100 for the full control effect; nearly all actives have a fitted effect of over 60% in size
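Cells of the MDR subline KB-V1 are plated, dosed with compound at multiple concentrations, and incubated 72 h at 37 degrees C; CellTiter-Glo is then added and luminescence read after 10 min.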
SW480 rereplic: induces DNA re-replication in SW480 colon adenocarcinoma cells | Potency, µM (highest dose often 46.1 µM), for inactives: top-dose re-replication activation, hits mostly activators | SW480 DNA re-replication, Hoechst DNA content imaging, 48 h | 1.8% of 340,000 active; note: potency is the fitted concentration of half-maximal effect; % of control where 0% means no effect; nearly all actives have a fitted effect of over 55% in size
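First, 250 cells per well were seeded. Next, compound or vehicle (23 nL) was pinned in, plates sat 48 hr at 37 C. Finally Hoechst was added for 40 min before fluorescence scanning.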
KB-3-1 tox: kills parental KB-3-1 adenocarcinoma cells; KB-3-1 viability, CellTiter-Glo ATP luminescence, 72 h; Potency, µM (highest dose often 46.1 µM), usual class: cytotoxic; 1.4% of 400,000 active; AID 1347075; note: potency is the fitted concentration of half-maximal effect; % is set by controls: 0 for no effect and ±100 for the full control effect; nearly all actives have a fitted effect of over 60% in size
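Here the drug-naive KB-3-1 line serves as comparator for MDR sub-line selectivity; cells received compound titrations, 72 h at 37 °C, then CellTiter-Glo readout.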
The depositor's hits bear a star. Unless noted, calls come from the whole dose curve; as a rule, active = well fitted curve in the direction sought with a large enough effect; inconclusive = small, poorly fitted or top-dose-only effect, or another doubt; inactive = no such curve, though single readings can be large; an effect the other way counts as inactive or inconclusive.

What do the screens show for `Cc1nc(NC2=NCN(CCCN3CCOCC3)CN2)nc2c(C)cccc12`?
hERG WT inh: 2.7; MCF10A rerep: inconclusive; KCNH2 3.1 block: -3.2; KB-V1 cytotox: inactive; SW480 rereplic: inconclusive; KB-3-1 tox: 8.2µM*

How did Cc1ccc2oc(=O)c3cc(C(=O)N4CCN(c5ccccc5)CC4)sc3c2c1 do in these assays?
KB-V1 cytotox: inactive; KB-3-1 tox: inactive

What do the screens show for `CCNCCC(CCC(C)C)c1ccc2c(c1)OCO2` (centres undefined)?
hERG WT inh: -79.0*; MCF10A rerep: 0.9%; KCNH2 3.1 block: -99.2*; KB-V1 cytotox: inactive; SW480 rereplic: -4.2%; KB-3-1 tox: inactive

Results for CN(Cc1cccc(F)c1)C(=O)C1CC(=O)N(c2ccc3c(c2)OCCO3)C1 (centres undefined) ?
hERG WT inh: 0.1; MCF10A rerep: 13.5%; KCNH2 3.1 block: 0.7; KB-V1 cytotox: inactive; SW480 rereplic: 4.1%; KB-3-1 tox: inactive

How did Cc1cccc(NC(=O)Nc2c(C)n(C)n(-c3ccccc3)c2=O)c1 do in these assays?
hERG WT inh: -102.1*; MCF10A rerep: 4.1%; KCNH2 3.1 block: 0.3; KB-V1 cytotox: inconclusive; SW480 rereplic: 17.8%; KB-3-1 tox: inactive

How did COc1ccc(C(=O)C(OC(=O)c2ccccc2)c2ccccc2)cc1 (centres undefined) do in these assays?
hERG WT inh: -1.1; MCF10A rerep: 6.2%; KCNH2 3.1 block: -9.6; KB-V1 cytotox: 13µM*; SW480 rereplic: 8.7%; KB-3-1 tox: inactive

How did COc1ccc(NC(=O)COC(=O)c2c3c(nc4ccccc24)CCCC3)cc1 do in these assays?
hERG WT inh: -6.8; MCF10A rerep: inconclusive; KCNH2 3.1 block: -14.0; KB-V1 cytotox: inconclusive; SW480 rereplic: -0.4%; KB-3-1 tox: inconclusive

Results for Cc1ccc(S(=O)(=O)Nc2cccc(-c3ccc(N4CCC(C)CC4)nn3)c2)s1 ?
KB-V1 cytotox: inactive; KB-3-1 tox: inactive

What do the screens show for `Cc1cc(C)c(CN2CCN(CCCn3ccc(NC(=O)OCc4ccccc4)nc3=O)CC2)c(C)c1`?
hERG WT inh: -43.7; MCF10A rerep: -17.9%; KCNH2 3.1 block: -82.1*; KB-V1 cytotox: inactive; SW480 rereplic: inconclusive; KB-3-1 tox: inconclusive

What do the screens show for `CC(CC(=O)Nc1ccc2c(c1)c(=O)n(C)n2Cc1ccc(F)cc1)C(F)(F)F` (centres undefined)?
KB-V1 cytotox: inactive; KB-3-1 tox: inactive

What do the screens show for `CC1CCCCC1NC(=O)NC(=O)CCl` (centres undefined)?
hERG WT inh: -9.2; MCF10A rerep: inconclusive; KCNH2 3.1 block: 1.0; KB-V1 cytotox: inactive; SW480 rereplic: 6.51µM*; KB-3-1 tox: inconclusive

How did COc1ccc(CN2CC[C@H]3C=CC[C@@H](C(=O)NCc4cccnc4)[C@H]3C2=O)cc1OC do in these assays?
KB-V1 cytotox: inactive; KB-3-1 tox: inactive

Results for Cc1cc(S(=O)(=O)NCc2ccccc2)ccc1OCC(=O)Nc1cccc([N+](=O)[O-])c1 ?
hERG WT inh: 19.1; MCF10A rerep: inconclusive; KCNH2 3.1 block: -10.1; KB-V1 cytotox: 13µM*; SW480 rereplic: -11.8%; KB-3-1 tox: inactive

What do the screens show for `O=[N+]([O-])c1ccc(Sc2ccccn2)nc1`?
hERG WT inh: 0.7; MCF10A rerep: -1.9%; KCNH2 3.1 block: 14.3; KB-V1 cytotox: inconclusive; SW480 rereplic: -4.9%; KB-3-1 tox: inactive

What do the screens show for `CCOC(=O)c1cccc(NC(=O)Cc2ccc(NC(=O)N3CCCCc4ccccc43)cc2)c1`?
KB-V1 cytotox: inactive; KB-3-1 tox: inactive

How did CCCCOC(=O)Nc1nc(C)c(C(=O)OCC)s1 do in these assays?
hERG WT inh: -4.2; MCF10A rerep: -8.2%; KCNH2 3.1 block: 1.5; KB-V1 cytotox: 11.6µM*; SW480 rereplic: -6.7%; KB-3-1 tox: inactive

What do the screens show for `CC(C)(C)n1nnnc1C(c1cc2ccccc2o1)N1CCCCC1` (centres undefined)?
KB-V1 cytotox: inconclusive; KB-3-1 tox: inactive

Results for Cc1cc(-c2ccccc2)n(-c2ccc(C(=O)N3CCN(c4ncccn4)CC3)cc2)n1 ?
hERG WT inh: 2.6; MCF10A rerep: 27.8%; KCNH2 3.1 block: -6.3; KB-V1 cytotox: 2.91µM*; SW480 rereplic: 19.9%; KB-3-1 tox: inconclusive

What do the screens show for `Cc1ccc(-c2cnc(N3CCC(C(N)=O)CC3)s2)cc1`?
KB-V1 cytotox: inactive; KB-3-1 tox: inactive
